{
  "source": "paper PMC4336329",
  "about": "(PLoS ONE, 2015)",
  "note": "Hit rate of the full screen: of about 310,000 compounds, about 14,000 (4.5%) showed an effect of 50% or more. The effect is printed as a negative number. What follows is part of a selection rich in strong results, with near analogues and random picks from the rest.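 Also: peak tail current of the secondary pulse compared with the same well before compound.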",
  "data": [
    {"target": "human ether-à-go-go-related gene (hERG) potassium channel (human, UniProt Q12809)", "sequence (Q12809 whole entry, looked up)": "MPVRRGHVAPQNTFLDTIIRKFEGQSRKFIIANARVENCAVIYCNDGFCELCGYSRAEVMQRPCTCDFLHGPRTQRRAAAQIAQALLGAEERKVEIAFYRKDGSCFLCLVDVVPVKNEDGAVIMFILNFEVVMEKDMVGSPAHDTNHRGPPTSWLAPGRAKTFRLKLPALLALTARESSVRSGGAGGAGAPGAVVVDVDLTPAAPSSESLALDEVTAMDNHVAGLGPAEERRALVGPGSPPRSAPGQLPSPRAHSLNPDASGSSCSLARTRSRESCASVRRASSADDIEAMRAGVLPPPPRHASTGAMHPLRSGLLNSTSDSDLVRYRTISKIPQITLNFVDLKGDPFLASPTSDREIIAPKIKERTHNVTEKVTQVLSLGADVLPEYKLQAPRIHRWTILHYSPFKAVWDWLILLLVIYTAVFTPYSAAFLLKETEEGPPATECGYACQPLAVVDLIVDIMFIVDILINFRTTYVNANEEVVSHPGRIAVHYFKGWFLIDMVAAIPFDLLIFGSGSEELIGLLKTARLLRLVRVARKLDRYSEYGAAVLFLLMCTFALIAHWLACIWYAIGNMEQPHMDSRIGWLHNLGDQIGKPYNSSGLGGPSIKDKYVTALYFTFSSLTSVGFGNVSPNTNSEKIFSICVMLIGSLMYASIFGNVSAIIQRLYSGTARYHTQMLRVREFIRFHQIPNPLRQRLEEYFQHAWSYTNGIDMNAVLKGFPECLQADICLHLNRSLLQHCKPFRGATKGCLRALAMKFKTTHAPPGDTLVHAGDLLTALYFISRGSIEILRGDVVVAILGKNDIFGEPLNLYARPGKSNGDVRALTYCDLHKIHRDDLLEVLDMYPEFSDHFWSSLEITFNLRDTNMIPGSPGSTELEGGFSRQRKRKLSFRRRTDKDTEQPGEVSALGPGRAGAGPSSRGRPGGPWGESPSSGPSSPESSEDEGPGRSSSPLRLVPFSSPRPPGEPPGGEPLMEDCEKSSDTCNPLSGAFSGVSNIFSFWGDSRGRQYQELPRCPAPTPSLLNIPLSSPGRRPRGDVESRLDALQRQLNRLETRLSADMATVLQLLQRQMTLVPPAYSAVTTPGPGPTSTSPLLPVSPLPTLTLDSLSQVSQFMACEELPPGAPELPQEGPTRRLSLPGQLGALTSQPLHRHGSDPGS", "experiment": "primary screen, population patch clamp on CHO cells stably expressing hERG; higher = less effect of the substance", "units": {"hERG current change (%, negative = inhibition) at 10uM": "%"}, "values": [
      {"smiles": "COc1ccc(Nc2nc(N)c(C(=O)c3ccc(F)cc3)s2)cc1", "hERG current change (%, negative = inhibition) at 10uM": 25.9},
      {"smiles": "FC(F)(F)c1ccccc1CN1CCN(C2CCCCCC2)CC1.O=C(O)C(=O)O", "hERG current change (%, negative = inhibition) at 10uM": -49.3},
      {"smiles": "O=C(CCCN1CCC(O)(c2ccc(Br)cc2)CC1)c1ccc(F)cc1", "hERG current change (%, negative = inhibition) at 10uM": -79.7},
      {"smiles": "CCN(CC)CCNC(=O)c1cc(Nc2ccc(OC)c(OC)c2)nc2ccccc12", "hERG current change (%, negative = inhibition) at 10uM": -23.8},
      {"smiles": "CC(=O)c1c(C)[nH]c(C(=O)CSc2nc3ccccc3c(=O)n2CCCN2CCOCC2)c1C", "hERG current change (%, negative = inhibition) at 10uM": -15.5},
      {"smiles": "Brc1ccc(OCCCOc2cccc3cccnc23)cc1", "hERG current change (%, negative = inhibition) at 10uM": 6.35},
      {"smiles": "COc1ccc(Nc2cc(C(=O)NCCCN3CCOCC3)c3ccccc3n2)cc1", "hERG current change (%, negative = inhibition) at 10uM": -26.5},
      {"smiles": "CCN(CC)S(=O)(=O)c1ccc(NC(=O)c2cccc3c2C(=O)N(CCOC)C3)cc1", "hERG current change (%, negative = inhibition) at 10uM": -1.36},
      {"smiles": "O=C(CSc1cccc[n+]1[O-])Nc1cc(S(=O)(=O)N2CCOCC2)ccc1N1CCOCC1", "hERG current change (%, negative = inhibition) at 10uM": 16},
      {"smiles": "COc1ccc(NC(=O)CN(C)C(=O)c2ccc3[nH]c4c(c3c2)CC(C)CC4)cc1", "note": "(stereo not shown)", "hERG current change (%, negative = inhibition) at 10uM": 7.28},
      {"smiles": "O=C(O)c1ccc2c(c1)SC1=NS(=O)(=O)CCN12", "hERG current change (%, negative = inhibition) at 10uM": 8.48},
      {"smiles": "O=C(NCCN1CCOCC1)c1cccc(Br)c1", "hERG current change (%, negative = inhibition) at 10uM": -3.21},
      {"smiles": "COc1ccc(OC)c(S(=O)(=O)n2cnc3ccccc32)c1", "hERG current change (%, negative = inhibition) at 10uM": -5.26},
      {"smiles": "CC(C)c1ccc(CCNC(=O)CCNC(=O)c2ccc(Br)cc2)cc1", "hERG current change (%, negative = inhibition) at 10uM": 5.74},
      {"smiles": "O=c1[nH]c(CN2CCN(c3ccc(F)cc3)CC2)nc2ccccc12", "hERG current change (%, negative = inhibition) at 10uM": -15.1},
      {"smiles": "Cc1cc(-n2c(SCc3ccccc3F)nc3n[nH]c(C)c3c2=N)ccc1Cl", "hERG current change (%, negative = inhibition) at 10uM": 15.8},
      {"smiles": "Cc1oc(-c2ccc(Cl)cc2)cc1C(=O)NC1CCN(Cc2ccccc2)CC1", "hERG current change (%, negative = inhibition) at 10uM": 1.09},
      {"smiles": "C[n+]1c(-c2ccccc2)cc(CCCCc2cc(-c3ccccc3)[n+](C)c(-c3ccccc3)c2)cc1-c1ccccc1.[O-][Cl+3]([O-])([O-])[O-]", "hERG current change (%, negative = inhibition) at 10uM": -30.6},
      {"smiles": "O=C(Nc1cccc(-c2ccc(N3CCOCC3)nn2)c1)c1ccccc1", "hERG current change (%, negative = inhibition) at 10uM": -30.8},
      {"smiles": "COC(=O)C1=CN(CC2CCCO2)C=C(C(=O)OC)C1c1ccccc1C(F)(F)F", "note": "(stereo not shown)", "hERG current change (%, negative = inhibition) at 10uM": 8.49},
      {"smiles": "CS(=O)(=O)O.Cc1ccc(N(CC2=NCCN2)c2cccc(O)c2)cc1", "hERG current change (%, negative = inhibition) at 10uM": -51.2},
      {"smiles": "Cc1c(C(=O)OCC(=O)NCc2ccco2)oc2ccccc12", "hERG current change (%, negative = inhibition) at 10uM": 2.46},
      {"smiles": "COc1ccc(C[C@H]2CN3C(=NC[C@H]3Cc3ccccc3)N2CCNC(=O)c2ccc(C)c(Br)c2)cc1", "hERG current change (%, negative = inhibition) at 10uM": -69},
      {"smiles": "Cc1ccc(OCCOCCN2CCCC2)c(Br)c1.O=C(O)C(=O)O", "hERG current change (%, negative = inhibition) at 10uM": -24.7},
      {"smiles": "S=C(Nc1ccccc1)Nc1ccc2cn[nH]c2c1", "hERG current change (%, negative = inhibition) at 10uM": -14.5},
      {"smiles": "CCN(CC)S(=O)(=O)c1cccc(-c2nnc(SCC(=O)NC)n2N)c1", "hERG current change (%, negative = inhibition) at 10uM": 8.5},
      {"smiles": "CC(C)(C)C(=O)NC(=S)Nc1ccccc1C(=O)NC1CCCCC1", "hERG current change (%, negative = inhibition) at 10uM": -18},
      {"smiles": "Cc1ccsc1CN(C)C(=O)C1CCC(=O)N(CCc2cccc(F)c2)C1", "note": "(stereo not shown)", "hERG current change (%, negative = inhibition) at 10uM": -35.9},
      {"smiles": "CCOC(=O)c1cc(NC(=O)c2ccc(C)cc2)c(=O)oc1C(F)(F)F", "hERG current change (%, negative = inhibition) at 10uM": -2.5},
      {"smiles": "O=C(Nc1cccc(Cl)c1)OCc1cn(-c2ccccc2)nn1", "hERG current change (%, negative = inhibition) at 10uM": -52.6},
      {"smiles": "CN1CCN(S(=O)(=O)c2cccc(C(=O)Nc3sccc3C#N)c2)CC1", "hERG current change (%, negative = inhibition) at 10uM": -5.03},
      {"smiles": "Oc1ccccc1-c1nc(NCCN2CCOCC2)c2ccccc2n1", "hERG current change (%, negative = inhibition) at 10uM": -26.2},
      {"smiles": "COc1cc(-c2noc(CCCC(=O)NCc3ccco3)n2)cc(OC)c1OC", "hERG current change (%, negative = inhibition) at 10uM": -12.1},
      {"smiles": "Cc1nc(NS(=O)(=O)c2ccc(Cl)s2)c2c3c(sc2n1)CCCC3", "hERG current change (%, negative = inhibition) at 10uM": -28.7},
      {"smiles": "O=C(NCc1cccc(C(F)(F)F)c1)C1CC2Cn3c(nc4ccccc43)C2N1Cc1ccccc1", "note": "(stereo not shown)", "hERG current change (%, negative = inhibition) at 10uM": -57.8},
      {"smiles": "CCCSc1nc2c(cnn2-c2ccc(F)cc2)c(=O)[nH]1", "hERG current change (%, negative = inhibition) at 10uM": 6.84},
      {"smiles": "CCn1cnc2c1c(=O)n(CC(=O)Nc1ccc(C(N)=O)cc1)c(=O)n2Cc1ccccc1", "hERG current change (%, negative = inhibition) at 10uM": 13.8},
      {"smiles": "CCCCNC(=O)C1CCN(S(=O)(=O)N2CCOCC2)CC1", "hERG current change (%, negative = inhibition) at 10uM": 5.58},
      {"smiles": "Cc1ccc(NC(=O)CN(C)C(=O)C(Sc2ccccc2)c2ccccc2)cc1", "note": "(stereo not shown)", "hERG current change (%, negative = inhibition) at 10uM": 2.05},
      {"smiles": "O=C(COC(=O)c1ccc(Sc2ccccc2)c([N+](=O)[O-])c1)NC1CCS(=O)(=O)C1", "note": "(stereo not shown)", "hERG current change (%, negative = inhibition) at 10uM": -83.3},
      {"smiles": "CCOc1ccc(NC(=S)NCCCN2CCOCC2)cc1", "hERG current change (%, negative = inhibition) at 10uM": 10.7},
      {"smiles": "Cc1ccc(F)cc1NC(=O)N1CCCN(c2ccc(C(F)(F)F)cn2)CC1", "hERG current change (%, negative = inhibition) at 10uM": -43.3},
      {"smiles": "CC1(C)CC(=O)C2=C(C1)N(CCN1CCOCC1)C1=C(C(=O)CC(C)(C)C1)C2c1cccc(Cl)c1", "hERG current change (%, negative = inhibition) at 10uM": -54}
    ]}
  ]
}
